Shown are actives, neighbours in structure and some others; about 5.9% of the full set was active somewhere.
HEK293 tox – qHTS of GLP-1 Receptor Inverse Agonists: Cytotox Screen. HEK293 cAMP-luciferase reporter cells, luminescence, 24 h. Potency, µM (doses to about 38.3 µM), hits mostly inhibitors. actives 0.13% (n = 410,000). AID 624418, 2012;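 further: loss of luciferase light is scored as toxicity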
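Compound-treated cells are incubated 24 hr at 37 deg C under 5% CO2 after a 12 hour attachment period, then luciferase detection reagent is added and luminescence is measured following 12 min at room temperature; lowered signal indicates toxicity.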
GLP-1R agonist – qHTS of GLP-1 Receptor Agonists; actives 0.007% (n = 380,000); AID 624172, 2012; HEK293 GLP-1R CRE-luciferase, luminescence, 4-6 h; cells express a hypersensitive GLP-1R form; Glucagon-like peptide 1 receptor (Homo sapiens), P43220; Potency, µM (highest dose often 45.6 µM), usual class: activators
Target sequence (P43220 whole entry, looked up): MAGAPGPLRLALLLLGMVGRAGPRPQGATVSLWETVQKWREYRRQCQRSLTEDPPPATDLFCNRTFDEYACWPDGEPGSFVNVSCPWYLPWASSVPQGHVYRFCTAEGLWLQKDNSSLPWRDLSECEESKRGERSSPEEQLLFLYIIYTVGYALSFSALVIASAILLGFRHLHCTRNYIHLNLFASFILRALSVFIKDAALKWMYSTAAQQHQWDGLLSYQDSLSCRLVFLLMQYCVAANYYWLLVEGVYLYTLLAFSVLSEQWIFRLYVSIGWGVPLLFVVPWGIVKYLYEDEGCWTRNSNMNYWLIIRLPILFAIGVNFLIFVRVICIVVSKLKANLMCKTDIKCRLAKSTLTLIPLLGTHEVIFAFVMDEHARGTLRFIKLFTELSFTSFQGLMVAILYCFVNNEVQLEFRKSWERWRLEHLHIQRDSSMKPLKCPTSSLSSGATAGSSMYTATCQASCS
RORg inh – qHTS for inhibitors of ROR gamma transcriptional activity; Potency, µM (doses to about 53.6 µM), hits mostly inhibitors; Drosophila S2 Gal4-RORgamma UAS-luciferase reporter, 20 h; actives 5.4% (n = 310,000); further: nearly all actives have a fitted effect of over 60% in size
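Drosophila Schneider cells stably carrying a metallothionein-driven Gal4 DBD–ROR gamma fusion and a UAS-Photinus luciferase reporter were exposed to compound for 1 hr, then induced with copper sulfate (700 uM final) for 20 hr at ambient temperature before luminescence reading.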
Gal4-VP16 FLuc – VP16 counterscreen qHTS for inhibitors of ROR gamma transcriptional activity. actives 3.5% (n = 310,000). Drosophila S2 Gal4-VP16 UAS-luciferase, luminescence, 20 h. Potency, µM (titrated, usually from 53.6 µM), hits mostly inhibitors;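 further: Gal4-VP16 expression switched on by copper sulfate through the metallothionein promoter; nearly all actives have a fitted effect of over 50% in size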
GLP1R inv ag – qHTS of GLP-1 Receptor Inverse Agonists (Inhibition Mode). HEK293 GLP-1R CRE-luciferase, luminescence, 24 h; GLP-1R form is constitutively active. Potency, µM (highest dose often 38.3 µM), actives largely listed as inhibitors. actives 1.6% (n = 410,000). AID 624417, 2012; further: nearly all actives have a fitted effect of over 55% in size
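Inverse agonists were sought by their lowering of basal cAMP reporter luciferase output in HEK293 cells stably carrying constitutively active human GLP-1R, after 24 h compound treatment.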
Numbers stand for hits; – = inactive; ? = inconclusive; · = no result shown. The call rests on the fitted dose curve; in most records, active means well fitted curve in the direction sought with a large enough effect; inconclusive means small, poorly fitted or top-dose-only effect, or another doubt; inactive means no such curve, though single readings can be large; an effect the other way counts as inactive or inconclusive.

SMILES | HEK293 tox | GLP-1R agonist | RORg inh | Gal4-VP16 FLuc | GLP1R inv ag
CCC(=O)N1CCN(c2ccc(NC(=S)NC(=O)c3cc4ccccc4o3)cc2)CC1 | – | – | 13µM | 4µM | –
COC(=O)c1ccc(NC(=S)NC2CCCCC2)cc1 | – | – | 7.1µM | ? | ?
Cn1cc(CNCc2cn(C)nc2-c2ccc(C3CCCCC3)cc2)cn1 | – | – | – | ? | 7.9µM
O=C(Nc1ccc(OCC(=O)N2CCOCC2)cc1)c1ccccc1Cl | – | – | 11µM | 7.9µM | –
Nc1c(C(=O)NCCc2ccccc2)sc2nc(N3CCOCC3)c3c(c12)CCCC3 | – | – | ? | – | 8.9µM
COc1cccc(C(=S)N2CCCC2)c1OC | – | – | ? | 0.0794µM | –
Cc1ccc(C)c(NS(=O)(=O)c2ccc(NC(=O)CSc3ccc(Cl)cc3)cc2)c1 | – | – | – | – | ?
Cc1ccc2c(C)nc(Nc3nc(CSc4nc5ccccc5[nH]4)cc(=O)[nH]3)nc2c1 | ? | – | ? | 5.6µM | –
Cc1nc2cnc(N(C)C)nc2n(CCC#N)c1=O | · | · | – | – | ·
COc1cccc2cc(C(=O)NCc3ccc(Cl)cc3)c(=N)oc12 | – | – | 0.089µM | ? | –
O=C(/C=C/c1ccco1)NC(=S)Nc1cccc(C(=O)O)c1 | – | – | – | – | –
COc1cc(O)cc(/C=C/c2ccccc2)c1 | – | – | – | ? | ?
Cc1nc2sccn2c1-c1csc(NCc2ccccc2)n1 | – | – | ? | 1µM | –
CCCCCCCN(CC)CCCC(O)c1ccc(NS(C)(=O)=O)cc1 (configuration not stated) | · | – | · | · | ·
COc1ccc2c(c1)C(=O)[C@@H](OC(=O)Nc1cc(OC)c(OC)c(OC)c1)[C@H](c1ccc(OC)c(Br)c1)O2 | · | · | – | – | ·
CO[C@@H]1c2cc(F)ccc2/C(=C\CCOC(=O)C/C=C/c2ccccc2)[C@H]1C | · | · | – | – | ·
Cc1cccc(C)c1NC(=S)N(CCCN1CCN(C)CC1)Cc1cccs1 | – | – | – | – | –
CCOc1cc(CNC(=O)c2cc(-c3ccccc3)n[nH]2)cc(OCC)c1OCC | – | · | · | · | ?
FC(F)(F)c1ccc(CN2C[C@@H]3C(c4ccccc4)C4(c5cccnc5)CC3(C4)[C@H]2c2ccccc2)cc1 (some centres not stated) | – | – | – | – | 11µM
S=C1NC[C@H](Cc2ccccc2)N1CC1CCN(CCCC2CCCC2)CC1 | – | – | · | · | ?
O=C(Nc1ccccc1)C1=C[C@H](c2csc3ccccc23)C[C@H](OCc2ccc(CO)cc2)O1 | – | – | ? | – | 10µM
CCN(CC)CCNc1ccc(C)c2sc3ccc(O)cc3c(=O)c12 | ? | – | · | · | 10µM
CCC(Sc1nnc(C)n2c1cc1sccc12)C(=O)Nc1ccccc1F (configuration not stated) | – | · | · | · | –
CCOc1cc(C(=O)N(Cc2nc(-c3ccc(C)cc3)no2)C(C)C)cc(OCC)c1OCC | – | – | · | · | –
COc1ccc(C(=O)OCCc2sc[n+](CC(=O)c3ccccc3)c2C)cc1 | – | – | – | – | –
SMILES | HEK293 tox | GLP-1R agonist | RORg inh | Gal4-VP16 FLuc | GLP1R inv ag
CN(C)CCCN(C(=O)c1ccc(Br)s1)c1nc2cc3c(cc2s1)OCCO3 | ? | – | · | · | ?
Cc1ccc(C)c(NC(=S)NCc2ccccc2)c1 | ? | – | 3.2µM | 5µM | ?
COc1ccc(CCNC(=O)C(=O)NCC(c2cccs2)S(=O)(=O)c2ccc(F)cc2)cc1 (configuration not stated) | – | · | · | · | ?
COC(=O)c1ccc(C23CC4(C2)[C@H](CN(Cc2ccc(C(F)(F)F)cc2)[C@@H]4c2ccccc2)C3c2ccc(C(F)(F)F)cc2)cc1 (some centres not stated) | · | · | – | – | ·
CC1(C)CC(n2c(=S)[nH]c3ccccc3c2=O)CCO1 (configuration not stated) | – | – | 8.9µM | 8.9µM | –
Cc1ccc(-c2nc(N/N=C/c3ccncc3)c3ccccc3n2)cc1 | ? | – | ? | 0.282µM | –
COc1ccc(CNC(=S)NC2CCCCC2)cc1 | ? | – | 7.08µM | 12.6µM | –
CCOC(=O)c1c(NC(=S)Nc2cccnc2)sc(C)c1C | – | – | 12.6µM | ? | –
CCc1cccc(NC(=O)c2coc(=O)c3ccccc23)c1 | – | – | · | · | ?
